# Screening data as filed in PubChem.
# In the library only some 3.3% were active in any assay of this set; here they are far more common.
# Sm TGR block – blocks Schistosoma mansoni thioredoxin glutathione reductase; Potency, µM (series often up to 114 µM), without a hit: at the highest dose activity change, negative = inhibition, actives largely listed as inhibitors; actives 3% (n = 360,000); purified TGR, DTNB reduction, TNB absorbance 405 nm; note: nearly all actives have a fitted effect of over 60% in size
#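 Kinetic colorimetric format: TGR-catalysed, NADPH-driven DTNB reduction monitored via TNB absorbance. Enzyme dispensed at 20 nM; compound exposure 15 min at room temperature before reaction start.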
# AmpC inh detg – AmpC beta-lactamase inhibition with detergent present. P00811. AmpC hydrolysis of nitrocefin, absorbance 480 nm, 0.01% Triton. Potency, µM (titrated, usually from 114 µM), for inactives: top-dose activity change, negative = inhibition, hits mostly inhibitors. actives 0.041% (n = 370,000). AID 485294;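 note: 0% = no-compound wells and -100% = no-enzyme wells; nearly all actives have a fitted effect of over 25% in size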
# Target sequence (P00811 whole entry, looked up): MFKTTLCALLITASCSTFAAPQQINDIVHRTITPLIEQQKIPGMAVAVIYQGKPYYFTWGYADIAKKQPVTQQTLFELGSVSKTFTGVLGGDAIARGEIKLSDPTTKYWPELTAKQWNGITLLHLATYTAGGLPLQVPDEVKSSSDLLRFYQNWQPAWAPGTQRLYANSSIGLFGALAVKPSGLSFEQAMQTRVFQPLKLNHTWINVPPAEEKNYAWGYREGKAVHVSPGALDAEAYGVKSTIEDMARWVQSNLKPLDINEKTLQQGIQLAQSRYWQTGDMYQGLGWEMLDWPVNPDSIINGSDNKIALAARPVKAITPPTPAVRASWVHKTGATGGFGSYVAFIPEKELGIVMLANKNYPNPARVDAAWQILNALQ
#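 20 mM phosphate pH 7.0 + 0.01% (detergent screen) or 0.0001% Triton X-100; 5.3 nM AmpC reagent; cpd preinc 15 min RT; nitrocefin (800 uM stock) to start; A480 q20 s × 4 min; Activity was normalised to no-enzyme and no-compound control wells.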
# AmpC no deterg – inhibitors of E. coli AmpC beta-lactamase without detergent; P00811; AmpC nitrocefin hydrolysis, absorbance 480 nm, 0.0001% Triton; Potency, µM (top dose mostly 57.1 µM), without a hit: at the highest dose activity change, negative = inhibition, usual class: inhibitors; actives 0.52% (n = 330,000);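 note: plate controls were no compound for no effect and no enzyme for full effect; nearly all actives have a fitted effect of over 20% in size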
#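 AmpC (5.3 nM in the dispensed reagent) in 20 mM phosphate pH 7.0 with 0.01% (detergent screen) or 0.0001% Triton X-100 was preincubated with compounds for 15 min at room temperature. Nitrocefin was then added from an 800 uM solution, and hydrolysis was followed at 480 nm.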
# Starred values were filed as active, the others as inactive; ? = inconclusive; . = no result given; [ ] = another dose, or the depositor's remark. Calls come from the whole dose curve; as a rule, active = well fitted curve in the direction sought with a large enough effect; inconclusive = small, poorly fitted or top-dose-only effect, or another doubt; inactive = no such curve, though single readings can be large; an effect the other way counts as inactive or inconclusive. Unless noted, % is set by controls: 0 for no effect and ±100 for the full control effect; potency is the fitted concentration of half-maximal effect.
SMILES,Sm TGR block,AmpC inh detg,AmpC no deterg
COc1ccc(-c2cc(OC(=O)c3cccc(Cl)c3)c3c(C)oc(C)c3c(=O)c2)cc1,22.4µM*,19.6%,.
Clc1cccc(-c2ccc(C3Nc4cccc5cccc(c45)N3)o2)c1,.,.,-7.4%
c1coc(-c2ncc[nH]2)c1,-14.6%,5.0%,-23.0%
O=[N+]([O-])c1ccccc1CNCCCCCO,50.1µM*,-5.8%,-12.9%
CCN1CCc2nc(SCC(=O)Nc3ccc(OC)cc3)c(C#N)cc2C1,-15.4%,?,-0.6%
O=C(NC(NNc1ccc([N+](=O)[O-])cc1)(C(F)(F)F)C(F)(F)F)c1ccc(F)cc1,31.6µM*,-11.6%,-12.2%
c1ccc(COc2ccc(CN3CCN(c4ccccn4)CC3)cc2)cc1,0.0%,?,40.5%
COc1ccc(/C=C2\CC/C(=C\c3ccc(OC)c(OC)c3)C2=O)cc1OC,-2.2%,-7.6%,0.5%
CN(C)C(CNC(=O)c1ccc(NS(=O)(=O)c2ccc(F)c(F)c2)cc1)c1ccccc1 (configuration not stated),-1.2%,-9.1%,-53.2%
COc1ccc(NC(=O)c2cc(S(=O)(=O)Nc3ccc(OC)cc3)cs2)cc1,1.2%,-5.0%,11.2µM*
COc1ccc(S(=O)(=O)Nc2ccc(OCC(=O)O)cc2)c2ccccc12,-8.6%,?,-23.1%
CCOC(=S)SCC(=O)Nc1nc(C)c(C)s1,7.6%,-1.5%,10µM*
CCCCn1c(=O)[nH]c(=O)c2c1nc(CN1C(=O)c3ccccc3S1(=O)=O)n2CCC,0.0%,-13.2%,-2.9%
Cc1ccc(CN2CCN(Cc3cnc(N4CCOCC4)s3)CC2CCO)cc1 (configuration not stated),1.7%[57.1 µM],-2.0%,5.1%
Cc1ccc(CNC(=O)c2nn(C)c(C)c2[N+](=O)[O-])cc1,4.7%,-9.3%,-8.6%
CC(=O)c1ccc(S(=O)(=O)NCc2ccc(C(=O)N(C)CC(=O)Nc3cccc(F)c3)cc2)cc1,-30.7%,-7.4%,0.4%
CC(=O)N1c2ccc(Cl)cc2C2OCCC2C1c1ccco1 (configuration not stated),-14.0%,-1.9%,16.2%
c1ccc(-c2onc(-c3ccco3)c2-c2ccc3c(c2)OCO3)cc1,50.1µM*,-17.8%,-34.0%
O=C(NC(=S)NCc1ccccc1)c1ccccc1,.,-5.7%,-16.0%
Cc1cccc(N2C(=O)CC(N3CCN(C(=O)c4ccccc4)CC3)C2=O)c1 (configuration not stated),?,-6.8%,4.1%
N#Cc1cccc(NC(=S)Nc2ccccc2)c1,50.1µM*,1.1%,-27.4%
CCOc1ccc(NC(=O)CN(C)C(=O)c2ccncc2)cc1OCC,25.1µM*,8.1%,-53.3%
CCN1C=C(Cc2cccs2)C2=C(C1)C(c1cccs1)C(C#N)=C(N)O2 (configuration not stated),22.4µM*,-0.6%,-28.9%
COc1ccccc1C(=O)NCCC(=O)NCC(c1ccc(F)cc1)N1CCOCC1 (configuration not stated),-9.0%,-18.5%,1.5%
ONc1cccnc1-n1nc(C(F)(F)F)cc1C(F)(F)F,.,6.9%,-23.1%
SMILES,Sm TGR block,AmpC inh detg,AmpC no deterg
CCOC(=O)C1=CC[C@@H](c2cc(OC)c(OC)c(OC)c2)N(S(=O)(=O)c2ccc(C)cc2)[C@H]1C(=O)OCC,.,.,6.4%
N#CC1=C(S)N(c2ccccc2)C(c2ccc(-c3cc(Cl)ccc3Cl)o2)NC1=O (configuration not stated),-6.5%,-15.2%,-54.3%
COc1ccc(CCC(=O)N2CCCSC2=Nc2ccc(C(C)=O)cc2)cc1,-2.2%,-10.6%,9.4%
CC(/C=C/c1ccc(Cl)o1)=C\C(=O)O,8.91µM*,-0.8%,-12.2%
Cc1nn(C)c2c1c(C(F)(F)F)cc(=O)n2CC(=O)NCc1ccc(OC(C)C)cc1,-13.9%,-2.4%,.
COc1ccc(NC(=O)[C@@H](c2ccccc2)N2Cc3ccccc3C2=O)cc1OC,7.2%,0.1%,.
Cc1cccc(-n2c(=S)[nH]c3sc4c(c3c2=O)CCc2ccccc2-4)c1,-15.7%,?,-37.2%
Cn1c(SCC(=O)c2ccc(-c3ccccc3)cc2)nnc1-c1ccco1,6.31µM*,?,-49.4%
CC1CN(c2ccc([N+](=O)[O-])nc2)CC(C)O1 (configuration not stated),-4.5%,-2.0%,-16.0%
